# Test results: PubChem BioAssay (NCI)
# “And” between values parts separate entries of the source, which are not always exact repeats. Equal values may be shown once. This is part of a sample that, as a whole, favours compounds with a hit. Of some 83,000 tested, about 20% had one in any assay.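 Values shown are percent growth following 48 h exposure of cells in 96-well plates to a single concentration of compound; below 10 was considered active.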 Values without a mark were called inactive. The source made the active and inactive calls.
# How the values were obtained:
# Assay in all cases: NCI-60 one-dose screen, 48 h (100 = growth as untreated, 0 = no growth, -100 = all killed)
# Details in all cases: 10 µM unless noted
# NCI-H23 lung = test system: NCI-H23 lung
# NCI-H226 lung = test system: NCI-H226 lung
# NCI-H322M lung = test system: NCI-H322M lung
# HOP-62 NSCLC = test system: HOP-62 NSCLC
# NCI-H460 lung = test system: NCI-H460 lung
# HOP-92 NSCLC = test system: HOP-92 NSCLC
# NCI-H522 lung = test system: NCI-H522 lung
# A549/ATCC NSCLC = test system: A549/ATCC NSCLC
# 786-0 renal = test system: 786-0 renal
# COLO 205 colon = test system: COLO 205 colon
# DU-145 prostate = test system: DU-145 prostate
# K-562 leukemia = test system: K-562 leukemia
# MALME-3M melanoma = test system: MALME-3M melanoma
# MDA-MB-231 breast = test system: MDA-MB-231 breast
# RXF 393 renal = test system: RXF 393 renal
# SF-268 CNS = test system: SF-268 CNS
# SF-295 CNS = test system: SF-295 CNS
# SF-539 CNS = test system: SF-539 CNS
# UACC-257 melanoma = test system: UACC-257 melanoma
# M14 melanoma = test system: M14 melanoma
SMILES,growth (NCI-H23 lung),growth (NCI-H226 lung),growth (NCI-H322M lung),growth (HOP-62 NSCLC),growth (NCI-H460 lung),growth (HOP-92 NSCLC),growth (NCI-H522 lung),growth (A549/ATCC NSCLC),growth (786-0 renal),growth (COLO 205 colon),growth (DU-145 prostate),growth (K-562 leukemia),growth (MALME-3M melanoma),growth (MDA-MB-231 breast),growth (RXF 393 renal),growth (SF-268 CNS),growth (SF-295 CNS),growth (SF-539 CNS),growth (UACC-257 melanoma),growth (M14 melanoma)
COc1cc(/C=C(/c2ccccc2)[N+](=O)[O-])c(OC)c2c1OCO2,-34.7% (active),24.8%,3.33% (active),-19.6% (active),-16.1% (active),-49.2% (active),-62.8% (active),5.75% (active),-98% (active),-53.1% (active),-87.4% (active),0.225% (active),-49.6% (active),-47.9% (active),-79.8% (active),21.1%,28.8%,-90.5% (active),17.3%,11.9%
Cc1nc(-n2[nH]c(=O)ccc2=O)sc1N=Nc1ccccc1,103%,85.3%,97.3%,94.3%,102%,96.6%,103%,104%,94.4%,112%,112%,101%,102%,102%,97.5%,104%,99.3%,99.8%,109%,97.7%
COC(=O)c1nc(-c2ccc(C)cc2)oc1S(=O)(=O)c1ccc(Cl)cc1,91.3%,96%,99.6%,97.4%,109%,95.1%,59.6%,100%,86.1%,70.5%,113%,9.37% (active),31%,87%,120%,97.1%,108%,96.6%,100%,79.7%
COc1ccc(C(CC(=O)c2ccc3c(c2)OCO3)C(=O)O)cc1OC (stereo not given),104% and 96.7%,110%,107% and 96.1%,106% and 104%,102% and 112%,108% and 101%,88.6% and 78.1%,92.6% and 98%,111% and 98.6%,122% and 107%,121% and 106%,119% and 90.1%,114% and 90.3%,128% and 113%,115% and 106%,111% and 97.7%,86.9% and 81.9%,126% and 104%,91.5% and 106%,115% and 103%
COC(=O)/C=C1/SC(N2N=C(c3cccs3)CC2c2ccc(F)cc2)=NC1=O (stereo not given),82.2%,84%,93%,85.2%,24.4%,77.1%,24.3%,90.7%,85.3%,21.8%,31%,5.16% (active),79.7%,35%,48.7%,32.4%,91.4%,91.6%,84.4%,50.8%
CCCCCCCCCCCCC[C@H](O)C[C@H](O)[C@H](C)N,99.2% [1.25 µM],126% [1.25 µM],102% [1.25 µM],116% [1.25 µM],103% [1.25 µM],56.7% [1.25 µM],119% [1.25 µM],89.3% [1.25 µM],85.9% [1.25 µM],92.2% [1.25 µM],96.9% [1.25 µM],102% [1.25 µM],132% [1.25 µM],90% [1.25 µM],8.68% [1.25 µM] (active),115% [1.25 µM],108% [1.25 µM],100% [1.25 µM],113% [1.25 µM],95.9% [1.25 µM]
O=c1cc(N/N=C/c2ccc(F)cc2)c2cc(Cl)ccc2[nH]1,85.3%,76.1%,95.2%,95%,102%,-48.3% (active),72.8%,89.3%,89.5%,96.2%,102%,2.38% (active),98.4%,94.4%,113%,106%,100%,104%,85.8%,81.2%
CCCCCCCCCCCCCCCCCCOc1cccc(CC(=O)OCC[N+](CC)(CC)CC)c1,35.7%,59.6%,77.7%,69.1%,67%,52.3%,38.5%,60%,58.5%,47%,73.8%,31.8%,74.1%,41.4%,8.82% (active),61.7%,40.9%,51.1%,114%,42.3%
